Results from PubChem BioAssay AID1159580 (chemical genetic matrix, 2015).
Screen size: about 5,500 compounds; about 2,000 (36%) were called active. Roughly 18% stayed inconclusive and do not appear here. The list shows a part of the results. Unmarked numbers belong to inactive results. Cut-off read from the data, not from the text of the source: active = normalized growth mostly below about 0.91 (no sharp cut-off); inconclusive = no clear call, values can overlap the other calls; inactive = mostly above about 0.92.

Assay: chemical genetic growth profiling, strain panel (AID 1159580);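 note: tested at 20 µM; growth read once vehicle control cultures reached saturation at 30 °C; 1 = growth at the plate median or of vehicle wells; lower values mean less growth of the strain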
Conditions: growth OD

## c1cc2c(cc1[C@H]1OC[C@H]3[C@@H]1CO[C@H]3c1ccc3c(c1)OCO3)OCO2
S. cerevisiae deletion strains, locus YJR075W, strain HOC1, active compounds read low
  normalized growth: 0.914
S. cerevisiae deletion strains, locus YKL009W, strain mrt4, active compounds read low
  normalized growth: 0.922
S. cerevisiae deletion strains, locus YKL068W, active compounds read low
  normalized growth: 0.929 (active)
S. cerevisiae deletion strains, locus YKL085W, strain MDH1 (second series), active compounds read low
  normalized growth: 0.915 (active)
S. cerevisiae deletion strains, locus YKL085W, strain MDH1, active compounds read low
  normalized growth: 0.915 (active)
S. cerevisiae deletion strains, locus YKL160W, strain elf1, active compounds read low
  normalized growth: 0.878 (active)
S. cerevisiae deletion strains, locus YKL190W, strain CNB1, active compounds read low
  normalized growth: 0.947
S. cerevisiae deletion strains, locus YKR001C, strain vps1, active compounds read low
  normalized growth: 0.683 (active)
S. cerevisiae deletion strains, locus YKR026C, strain gcn3, active compounds read low
  normalized growth: 0.916 (active)
S. cerevisiae deletion strains, locus YKR091W, strain srl3, active compounds read low
  normalized growth: 0.899 (active)
S. cerevisiae deletion strains, locus YLL001W, strain dnm1, active compounds read low
  normalized growth: 0.887 (active)
S. cerevisiae deletion strains, locus YLL026W, active compounds read low
  normalized growth: 0.922 (active)
S. cerevisiae deletion strains, locus YLL041C, strain sdh2, active compounds read low
  normalized growth: 0.926 (active)
S. cerevisiae deletion strains, locus YLR027C, strain aat2, active compounds read low
  normalized growth: 0.931
S. cerevisiae deletion strains, locus YLR039C, strain RIC1, active compounds read low
  normalized growth: 0.398 (active)
S. cerevisiae deletion strains, locus YLR058C, strain SHM2, active compounds read low
  normalized growth: 0.943
S. cerevisiae deletion strains, locus YLR102C, strain apc9, active compounds read low
  normalized growth: 0.923 (active)
S. cerevisiae deletion strains, locus YLR113W, strain HOG1, active compounds read low
  normalized growth: 0.865
S. cerevisiae deletion strains, locus YLR221C, strain rsa3, active compounds read low
  normalized growth: 0.886 (active)
S. cerevisiae deletion strains, locus YLR258W, strain gsy2, active compounds read low
  normalized growth: 0.914 (active)
S. cerevisiae deletion strains, locus YLR262C, strain YPT6 (second series), active compounds read low
  normalized growth: 0.455 (active)
S. cerevisiae deletion strains, locus YLR262C, strain YPT6, active compounds read low
  normalized growth: 0.415 (active)
S. cerevisiae deletion strains, locus YLR268W, strain sec22, active compounds read low
  normalized growth: 0.833 (active)
S. cerevisiae deletion strains, locus YLR320W, strain mms22, active compounds read low
  normalized growth: 0.732 (active)
S. cerevisiae deletion strains, locus YLR330W, strain CHS5, active compounds read low
  normalized growth: 0.816 (active)
S. cerevisiae deletion strains, locus YLR342W, strain FKS1 (second series), active compounds read low
  normalized growth: 0.77 (active)
S. cerevisiae deletion strains, locus YLR342W, strain FKS1, active compounds read low
  normalized growth: 0.9 (active)
S. cerevisiae deletion strains, locus YLR357W, strain rsc2, active compounds read low
  normalized growth: 0.951
S. cerevisiae deletion strains, locus YLR370C, strain arc18, active compounds read low
  normalized growth: 0.914
S. cerevisiae deletion strains, locus YLR371W, strain rom2, active compounds read low
  normalized growth: 0.912
S. cerevisiae deletion strains, locus YLR384C, strain iki3, active compounds read low
  normalized growth: 0.936
S. cerevisiae deletion strains, locus YLR418C, strain cdc73, active compounds read low
  normalized growth: 0.692 (active)
S. cerevisiae deletion strains, locus YML016C, strain PPZ1, active compounds read low
  normalized growth: 0.947
S. cerevisiae deletion strains, locus YML032C, strain rad52, active compounds read low
  normalized growth: 0.902 (active)
S. cerevisiae deletion strains, locus YML120C, strain ndi1, active compounds read low
  normalized growth: 0.897 (active)
S. cerevisiae deletion strains, locus YML124C, strain tub3, active compounds read low
  normalized growth: 0.902 (active)
S. cerevisiae deletion strains, locus YMR058W, strain fet3, active compounds read low
  normalized growth: 0.896 (active)
S. cerevisiae deletion strains, locus YMR078C, strain ctf18, active compounds read low
  normalized growth: 0.892 (active)
S. cerevisiae deletion strains, locus YMR125W, strain sto1, active compounds read low
  normalized growth: 0.826 (active)
S. cerevisiae deletion strains, locus YMR129W, active compounds read low
  normalized growth: 0.925
S. cerevisiae deletion strains, locus YMR205C, strain PFK2, active compounds read low
  normalized growth: 0.774 (active)
S. cerevisiae deletion strains, locus YMR223W, strain ubp8, active compounds read low
  normalized growth: 0.914
S. cerevisiae deletion strains, locus YMR231W, strain pep5, active compounds read low
  normalized growth: 0.934
S. cerevisiae deletion strains, locus YMR307W, strain GAS1, active compounds read low
  normalized growth: 0.9
S. cerevisiae deletion strains, locus YNL067W, strain RPL9B, active compounds read low
  normalized growth: 0.957
S. cerevisiae deletion strains, locus YNL071W, strain lat1, active compounds read low
  normalized growth: 0.614 (active)
S. cerevisiae deletion strains, locus YNL128W, strain TEP1, active compounds read low
  normalized growth: 1.01
S. cerevisiae deletion strains, locus YNL153C, strain GIM3, active compounds read low
  normalized growth: 0.822 (active)
S. cerevisiae deletion strains, locus YNL183C, strain NPR1, active compounds read low
  normalized growth: 0.925
S. cerevisiae deletion strains, locus YNL209W, strain ssb2, active compounds read low
  normalized growth: 0.958
S. cerevisiae deletion strains, locus YNL233W, strain BNI4, active compounds read low
  normalized growth: 0.882
S. cerevisiae deletion strains, locus YNL248C, strain rpa49, active compounds read low
  normalized growth: 0.948
S. cerevisiae deletion strains, locus YNL250W, strain rad50, active compounds read low
  normalized growth: 0.929
S. cerevisiae deletion strains, locus YNL271C, strain bni1, active compounds read low
  normalized growth: 0.932
S. cerevisiae deletion strains, locus YNL298W, strain CLA4, active compounds read low
  normalized growth: 0.922
S. cerevisiae deletion strains, locus YNL307C, strain MCK1, active compounds read low
  normalized growth: 0.797 (active)
S. cerevisiae deletion strains, locus YNL322C, strain KRE1 (second series), active compounds read low
  normalized growth: 0.907
S. cerevisiae deletion strains, locus YNL322C, strain KRE1, active compounds read low
  normalized growth: 0.94
S. cerevisiae deletion strains, locus YNR049C, strain mso1, active compounds read low
  normalized growth: 0.917 (active)
S. cerevisiae deletion strains, locus YNR052C, strain pop2, active compounds read low
  normalized growth: 0.899 (active)
S. cerevisiae deletion strains, locus YOL012C, strain htz1
  normalized growth: 0.632
S. cerevisiae deletion strains, locus YOL147C, strain pex11, active compounds read low
  normalized growth: 0.914 (active)
S. cerevisiae deletion strains, locus YOR001W, strain rrp6, active compounds read low
  normalized growth: 0.945
S. cerevisiae deletion strains, locus YOR061W, strain CKA2, active compounds read low
  normalized growth: 0.948
S. cerevisiae deletion strains, locus YOR069W, strain VPS5, active compounds read low
  normalized growth: 0.962
S. cerevisiae deletion strains, locus YOR070C, strain gyp1, active compounds read low
  normalized growth: 0.908 (active)
S. cerevisiae deletion strains, locus YOR080W, strain dia2, active compounds read low
  normalized growth: 0.909 (active)
S. cerevisiae deletion strains, locus YOR083W, strain WHI5, active compounds read low
  normalized growth: 0.877 (active)
S. cerevisiae deletion strains, locus YOR106W, strain vam3, active compounds read low
  normalized growth: 0.908
S. cerevisiae deletion strains, locus YOR136W, strain idh2, active compounds read low
  normalized growth: 0.973
S. cerevisiae deletion strains, locus YOR144C, strain elg1, active compounds read low
  normalized growth: 0.907 (active)
S. cerevisiae deletion strains, locus YOR184W, strain ser1, active compounds read low
  normalized growth: 0.624 (active)
S. cerevisiae deletion strains, locus YOR231W, strain MKK1, active compounds read low
  normalized growth: 0.897
S. cerevisiae deletion strains, locus YOR265W, strain rbl2, active compounds read low
  normalized growth: 0.906 (active)
S. cerevisiae deletion strains, locus YOR270C, strain vph1, active compounds read low
  normalized growth: 0.639 (active)
S. cerevisiae deletion strains, locus YOR290C, strain snf2, active compounds read low
  normalized growth: 0.828 (active)
S. cerevisiae deletion strains, locus YOR316C, strain cot1, active compounds read low
  normalized growth: 0.912 (active)
S. cerevisiae deletion strains, locus YPL051W, strain arl3, active compounds read low
  normalized growth: 0.865 (active)
S. cerevisiae deletion strains, locus YPL055C, strain LGE1, active compounds read low
  normalized growth: 0.923
S. cerevisiae deletion strains, locus YPL078C, strain atp4, active compounds read low
  normalized growth: 0.863 (active)
S. cerevisiae deletion strains, locus YPL106C, strain sse1, active compounds read low
  normalized growth: 0.886
S. cerevisiae deletion strains, locus YPL240C, strain hsp82, active compounds read low
  normalized growth: 0.919 (active)
S. cerevisiae deletion strains, locus YPL241C, strain CIN2, active compounds read low
  normalized growth: 0.945
S. cerevisiae deletion strains, locus YPL256C, strain CLN2, active compounds read low
  normalized growth: 0.898
S. cerevisiae deletion strains, locus YPR119W, strain clb2, active compounds read low
  normalized growth: 0.914 (active)
S. cerevisiae deletion strains, locus YPR141C, strain kar3, active compounds read low
  normalized growth: 0.897 (active)
S. cerevisiae deletion strains, locus YPR163C, strain tif3, active compounds read low
  normalized growth: 0.866 (active)
S. cerevisiae deletion strains, locus YPR167C, strain met16, active compounds read low
  normalized growth: 0.887 (active)
S. cerevisiae deletion strains, strain wtn01, active compounds read low
  normalized growth: 0.854 (active)
S. cerevisiae strains, strain wild type, active compounds read low
  normalized growth: 0.93
